Screen size: about 320,000 compounds; about 9,100 (2.8%) were called active. A call without a number means that no potency is given here. Another 3% or so got no clear call; they are omitted. Calls follow the shape of the dose curve; as a rule, active = well fitted activation curve with a large enough effect; inconclusive = small, poorly fitted or top-dose-only effect; inactive = no such curve, though single readings can be large or run the other way. For the sample, actives were picked, then their nearest neighbours and some compounds at random.
Test: qHTS Assay for Rab9 Promoter Activators; also: nearly all actives have a fitted effect of over 60% in size
Conditions: Huh7 Rab9 promoter-luciferase reporter, luminescence, 24 h; series mostly up to 9.22 µM
Text: NIH Chemical Genomics Center [NCGC] NIH Molecular Libraries Probe Production centers Network [MLPCN] MLPCN Grant: MH089537-01 Assay Submitter (PI): Yiannis A. Ioannou NCGC Assay Overview: Niemann Pick Type C (NPC) is a rare neurodegenerative lipidosis that is characterized by lipid storage in the endosomal/lysosomal system. Treatment modalities for this devastating disease are currently non-existent due to the severe obstacles associated with accessing the central nervous system with proteins or genes (Ioannou, 2000). We have developed a new paradigm, termed "Orphan Receptor Bypass Therapy" (ORByT), to address these disorders. This paradigm posits the existence of endogenous "suppressor" proteins whose expression can dramatically improve LSD pathogenesis. The goal is the identification/discovery of small chemical compounds that can modulate the expression of these proteins and provide a new treatment modality for these devastating disorders. One such protein whose overexpression reverses aspects of the NPC phenotype is Rab9. We have developed and optimized a cell based luciferase reporter assay in 1536 well format for the identification of up-regulators of the Rab9 promoter.
The Rab9 promoter is cloned in front of the luciferase reporter gene, therefore […] promoter activation results in luciferase expression. Frozen stock of the Rab9 promoter transfected Huh7 cells were obtained from the laboratory of Dr. Yiannis Ioannou (The Mount Sinai School of Medicine, New York, NY). Cells were propagated and maintained at NCGC in medium containing RPMI-1640 supplemented with 10% FBS, 2mM L-glutamine, and 50ug/ml penicillin/streptomycin. Cells were harvested in and plated for assays in OP-MEM I reduced-serum medium supplemented with 10% FBS. The Amplite luciferase reporter gene assay kit was purchased from ABD Bioquest and prepared/stored according to manufacturers recommendations. qHTS Assay Setup: 1.Dispensed 5ul of Huh7 cells stably expressing Rab9-luciferase at a density of 1500 cells per well 1536-well plates. 2.Incubate cells at 37C, 5% CO2, and 95% humidity for 2 hours. 3.Transferred 23nl per well of compound in DMSO solution. 4.Incubated at 37C, 5% CO2, and 95% humidity for 24 hours. 5.Dispensed 3ul per well of Amplite reagent(ABD Bioquest) per well. 6.Incubate at ambient for 10 minutes. 7.Read using the luminescence protocol on the ViewLux plate reader (Perkin Elmer).
Potency is read from the fitted curve at half-maximal effect.

Structure (SMILES) | Potency
C[C@@H]1C[C@@H]2O[C@H]2/C=C\C=C\C(=O)Cc2c(Cl)c(O)cc(O)c2C(=O)O1 | inactive
CC(C)(C)c1ccc(OC(=O)N2CCCCC2)cc1 | 3160 nM (active)
O=C(Nc1cccc(OC(=O)N2CCCCC2)c1)N1CCOCC1 | inactive
CC(=O)c1c(O)c(C)c(O)c(Cc2c(O)c3c(c(C(=O)/C=C/c4ccccc4)c2O)OC(C)(C)C=C3)c1O | inactive
CN(C)C(=O)Oc1ccc2c(c1)O/C(=C\c1ccccc1)C2=O | 1410 nM (active)
CN(C)C(=O)Oc1ccc(OCc2cccc[n+]2C)cc1 | inactive
CN1CCN(C(=O)COc2ccc(C(C)(C)C)cc2Br)CC1 | inactive
c1ccc2c(c1)[I+]c1ccccc1-2 | inactive
CCOC(=O)c1c(-c2ccccc2)oc2ccc(OC(=O)N(C)C)cc12 | inactive
CNCC[C@H](Oc1ccc(C(F)(F)F)cc1)c1ccccc1 | inactive

Source: PubChem BioAssay AID485297 (National Center for Advancing Translational Sciences (NCATS), 2010)
